According to PubChem BioAssay (NCI):
The panel holds about 83,000 compounds, 20% with a hit somewhere; the sample as a whole holds those more often.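 A percent growth of 40 corresponds to 60% growth inhibition; 0 means no net growth; -100 means all cells died. Active threshold: below 10.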 Values without a mark were called inactive. Activity calls are given as the source filed them.

Each compound was assayed on SK-MEL-2 melanoma (assay: NCI-60 one-dose screen, 48 h (100 = growth as untreated, 0 = no growth, -100 = all killed)). Details: 10 µM unless noted.
Description: Growth inhibition of the SK-MEL-2 human tumor cell line is measured as a screen for anti-cancer activity. Cells are grown in 96 well plates and exposed to the test compound for 48 hours. Compounds are tested at a single concentration, which is 10^-5 M for most compounds. The reported endpoint is percent growth (GI% or GIPRCNT), where numbers from 0 - 100% represent growth inhibition, and numbers from -100% - 0 represent cell death. For example, a value of 40 represents 60% growth inhibition. A value of 0 means no net growth occurred over the course of the experiment. A value of -40 indicates 40% of cells at the beginning of the experiment died by the end of the experiment. A value of -100 means all cells are dead at the end of the experiment.
NCI-60 Human Tumor Cell Lines Screen was performed using the standard one-dose NCI protocol, which is described in more detail at https://dtp.cancer.gov/discovery_development/nci-60/default.htm.
Compounds with GIPRCNT values below 10 were considered active. Activity score was based on GIPRCNT using the following formula: […]
Score is 0 for GIPRCNT values of 100 or above, 50 for GIPRCNT values of 0, and 100 for GIPRCNT values of -100.

`Cc1cc(C(=C2C=CC(=Nc3ccccc3)C=C2)c2ccc(Nc3ccccc3)cc2)ccc1N` was tested, and the growth was -87.4% (active).
With `Cc1ccc2c(c1)sc(-c1ccc(N(C)C)cc1)[n+]2C` the growth was 0.0539% (active).
For `CCCCCCCCCCCC[N+]1(CCCCCCCCCCCC)CCCC(C)C1` (stereo not given), the growth was -96.5% (active).
`CCCCCCCCCCCCCCCCSC(=NCC)NCC` was tested, and the growth was -21.6% (active).
`Cc1ccc(NC2=CC(=O)C(=O)c3ccccc32)cc1` was tested, and the growth was 4.01% (active).
In the case of `COc1ccc2nc3cc(Cl)ccc3c(NCCCCCN3CCCCC3)c2c1`, the growth is reported as -71.8% (active).
`Cc1cc2cccnc2c2ncccc12` was tested, and the growth was 6.1% (active).
`CC1(C)N=c2cc3c(cc2N1c1ccc(Cl)cc1)=Nc1ccccc1N3c1ccc(Cl)cc1` was tested, and the growth was -1.35% (active).
`COc1cc(-c2ccc(-[n+]3nc(-c4ccc([N+](=O)[O-])cc4)nn3-c3ccc([N+](=O)[O-])cc3)c(OC)c2)ccc1-[n+]1nc(-c2ccc([N+](=O)[O-])cc2)nn1-c1ccc([N+](=O)[O-])cc1` was tested, and the growth was 1.62% (active).
With `CCCOC(=O)c1nc(N(CC2CCCCC2)C(=O)NC)sc1/N=C/c1ccccc1` the growth was -0.0368% (active).
With `O=C1/C(=C\c2ccc([N+](=O)[O-])cc2)CS(=O)(=O)C/C1=C/c1ccc([N+](=O)[O-])cc1` the growth was -35.9% (active).

Compared with `OCCOSCCO`, `CC(C)(C)CC(C)(C)c1ccc(OCCOCCSC(=N)N)cc1` is lower in growth: 106% for the first, 85% for the second.

First: [Cl-].[Rh+3].c1ccc(-c2ccnc3c2ccc2c(-c4ccccc4)ccnc23)cc1.c1ccc(-c2ccnc3c2ccc2c(-c4ccccc4)ccnc23)cc1.c1ccc(-c2ccnc3c2ccc2c(-c4ccccc4)ccnc23)cc1
Second: COc1ccc(C(OCC2OC(n3ccc(NC(=O)c4ccccc4)nc3=O)C(O)C2O)(c2ccccc2)c2ccccc2)cc1 (stereo not given)
The growth of the first is higher: 95.9% for the first, 90.1% for the second.

Going from `Cc1cc(I)nc2ccccc12` to `O=C(c1ccccc1)c1cc2ccccc2oc1=O`, the growth rises from 110% to 126%.

Compared with `CC1=CC(=O)C=CC1(C)C(Cl)(Cl)Cl` (stereo not given), `O=C(/C=C/C(Cl)(Cl)Cl)Nc1ccc(Cl)cc1` is lower in growth: 87.5% for the first, 84.6% for the second.

Compared with `Cc1cc(C(N)=O)cc(C)c1C(=O)OCCCl`, `CC(=O)Nc1ccc(C(=O)CCl)cc1` is lower in growth: 119% for the first, 96.6% for the second.

First: CCCCCCCCCCCCCCCCCC[S+](C)CC (stereo not given)
Second: CCCCCCCCCCCCCCCC[N+]1(C)CCCC1c1cccnc1 (stereo not given)
The growth of the first is lower: 48.1% for the first, 98.1% for the second.

Going from `O=[N+]([O-])c1ccc(Oc2ccccc2Cl)c([N+](=O)[O-])c1` to `O=C(c1ccccc1)C(Br)[N+](=O)[O-]` (stereo not given), the growth rises from 88.6% to 97.5%.

Going from `CN(C)CCSC1=Nc2ccc(Cl)cc2C(c2ccccc2Cl)N(C)C1` (stereo not given) to `N#CC1c2ccccc2C=CN1C(=O)CCCl` (stereo not given), the growth rises from 81.8% to 94.1%.

First: CCCCCCCCCCCC1=NCCCN1CCCC
Second: CCCCCCN(CCCCCC)CCCNc1nccc2ccccc12
The growth of the first is higher: 107% for the first, 21.4% for the second.

First: Cc1oc2c(C)c3oc(=O)cc(C)c3cc2c1CCl
Second: COc1cc2c(c(OC)c1OC)-c1ccc(NCc3ccccc3)c(=O)cc1[C@@H](NC(C)=O)CC2
The growth of the first is higher: 109% for the first, 19.2% for the second.

Compared with `Oc1c(Cl)cc(Cl)cc1C=NCC1CCC(CN=Cc2cc(Cl)cc(Cl)c2O)CC1` (stereo not given), `COc1cc(NC(=O)C2=C(C)NC(C)=C(C(=O)Nc3cc(OC)c(Cl)cc3OC)C2c2cccc([N+](=O)[O-])c2)c(OC)cc1Cl` is lower in growth: 92.9% for the first, 10.2% for the second.

Going from `CCCCCCCCC(=O)OCCCC(CCC(CCC1CCCO1)OC(=O)CCCCCCCC)OC(=O)CCCCCCCC` (stereo not given) to `C/C(=N\NC(=S)N1CC2CCC(CC2)C1)c1ccccn1`, the growth falls from 103% to 13.7%.

Going from `C/C(=N/NC(N)=S)c1ccc(C)cc1` to `Oc1ccc(Br)cc1Sc1cc(Br)ccc1O`, the growth falls from 101% to 54.4%.

First: CC(C)(C)c1ccc(O)c(Br)c1
Second: CC12CCC(O)CC1=CCC1C2CCC2(C)C3=NN=CC3CC12 (stereo not given)
The growth of the first is higher: 126% for the first, 118% for the second.

In the case of `CC(=O)N1CC(=O)NC1=S`, the growth is reported as 105%.
